Screening results (PubChem)
The list is not random: actives were taken first. Their share in the collection is about 2.8%.
IP6K1 inhibitor – Primary qHTS assay for small molecule inhibitors of Inositol hexaphosphate kinase 1 (IP6K1); IP6K1 kinase, ADP-Glo luminescence, 2 h; hits give low values; activity change, % (series mostly up to about 58 µM); 0.81% of 140,000 active; AID 1645851, 2021; in the data active = activity change below about -25%; note: % is set by controls: 0 for no effect and ±100 for the full control effect
Target sequence (Q92551 whole entry, looked up): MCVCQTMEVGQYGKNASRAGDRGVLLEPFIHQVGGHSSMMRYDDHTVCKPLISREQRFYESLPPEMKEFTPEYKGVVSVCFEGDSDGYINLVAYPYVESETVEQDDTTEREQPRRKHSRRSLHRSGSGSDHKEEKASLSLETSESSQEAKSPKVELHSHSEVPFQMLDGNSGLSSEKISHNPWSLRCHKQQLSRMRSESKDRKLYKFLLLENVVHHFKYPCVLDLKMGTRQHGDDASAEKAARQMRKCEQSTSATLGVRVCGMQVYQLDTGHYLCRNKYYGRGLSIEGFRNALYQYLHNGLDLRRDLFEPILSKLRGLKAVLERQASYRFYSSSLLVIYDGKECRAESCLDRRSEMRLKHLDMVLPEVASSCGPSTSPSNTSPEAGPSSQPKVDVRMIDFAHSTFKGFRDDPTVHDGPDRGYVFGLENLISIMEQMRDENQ
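ADP-Glo luminescence measures ADP made by human IP6K1 during a 2 h RT reaction with ATP/IP6 (mix at 1.3 mM/130 uM); top library doses 57.5 and 19.1 uM final.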
KDM5B inh – Primary screen for KDM5B Histone Demethylases FDH-coupled qHTS | KDM5B demethylase, FDH-coupled NADH fluorescence (FDH is formaldehyde dehydrogenase) | 2.6% of 220,000 active | Lysine-specific demethylase 5B (Homo sapiens), Q9UGL1 | Potency, µM (titrated, usually from 57.7 µM), most hits filed as inhibitors; active = well fitted inhibition curve with a large enough effect; inconclusive = small, poorly fitted or top-dose-only effect; inactive = no such curve, though single readings can be large or run the other way; note: potency is the fitted concentration of half-maximal effect; 0% is about no effect; nearly all actives have a fitted effect of over 70% in size
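Inhibition is measured as reduced NADH fluorescence generation from FDH coupling to formaldehyde release. Truncated KDM5BΔAP at 200 nM final acts on H3K4me3 peptide (12.5 µM in substrate mix) in pH 7.5 HEPES buffer with Tween-20, 30 min, room temperature.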
* hit, by the source's call; i = inactive; ? = inconclusive; / = no result given.

SMILES	IP6K1 inhibitor	KDM5B inh
COc1ccc(NC(=O)OC[C@H]2C[C@@H]3CCN2C[C@@H]3c2cc(C3CCCC3)nc(-c3ccncc3)n2)cc1	-12.3	?
CSc1ccc(-c2ccc(=O)n3c2[C@@H]2C[C@@H](CN(S(=O)(=O)c4cccs4)C2)C3)cc1	-6.7	?
Cn1cc(-c2cnc3[nH]cc(CC(=O)N4CCN(Cc5ccccc5)CC4)c3c2)cn1	-3.5	28.2µM*
CCOC(=O)[C@H]1CN(C(=O)CC(C)(C)C)[C@]2(C)C(=O)N(CC3CC3)c3ccccc3[C@H]12	-8.2	/
COc1cccc(Nc2cc3c(cn2)CN(C)CCN3)c1	-2.1	?
O=C(C1CCCCC1)N1C[C@@H]2C[C@H](C1)c1ccc(-c3cccc(C(F)(F)F)c3)c(=O)n1C2	13.5	31.6µM*
CC[C@H]1CN2CC[C@H]1C[C@@H]2CN(Cc1ccc(SC)cc1)Cc1ccc(SC)cc1	19.6	?
CCn1cc(CN2CCN(C(=O)Cc3c(C)noc3C)CC2)ccc1=O	2.7	11.2µM*
CC(C)(CC(=O)O)CC(=O)N1C[C@@H]2C[C@H](C1)c1ccc(-c3cccc(C#N)c3)c(=O)n1C2	4.5	i
COc1ccc(-c2cc3c(cn2)CN(C)CCN3)cc1OC	-10.3	35.5µM*
CCOC(=O)[C@H]1CN(C(=O)Nc2ccccc2)[C@]2(C)C(=O)N(CC3CC3)c3ccccc3[C@H]12	14.4	/
COc1ncc(-c2cnc3[nH]cc(CC(=O)N4CCN(C)CC4)c3c2)cn1	11.5	i
O=c1oc2ccccc2c(O)c1Cc1c(O)c2ccccc2oc1=O	-25.1*	/
O=C(Cc1c[nH]c2ccccc12)N1CCN(Cc2ccccc2)CC1	/	i
COc1cc2c(cc1Oc1ccccc1)NC(=O)C21CCN(c2ncc(C(C)C)cn2)CC1	-10.7	28.2µM*
COCCC(=O)N1C[C@@H]2C[C@H](C1)c1ccc(-c3cccc(C(F)(F)F)c3)c(=O)n1C2	6.8	39.8µM*
CCCCOC(=O)N1C[C@H](C(=O)OCC)[C@H]2c3ccccc3N(CCOC)C(=O)[C@]21C	8.0	/
CCOc1cc(CNCCc2c[nH]c3ccc(OC)cc23)ccc1O	/	i
CCOC(=O)[C@H]1CN(C(=O)NC2CCCC2)[C@]2(C)C(=O)N(CC3CC3)c3ccccc3[C@H]12	-17.4	/
O=C(O)C1=NOC2CN(Cc3cccnc3)CC12 (configuration not stated)	2.3	39.8µM*
Cc1ccccc1-c1ccc2n(c1=O)C[C@H]1C[C@@H]2CN(C(=O)c2cnccn2)C1	1.6	i
COc1cc2c(cc1Oc1ccccc1)NC(=O)C21CCN(c2ncc(F)cn2)CC1	-21.1	31.6µM*
CC(=O)N1C[C@@H]2C[C@H](C1)c1ccc(NC(=O)C3CCCCC3)c(=O)n1C2	-2.6	?
O=C(O)C(=O)N1C[C@@H]2C[C@H](C1)c1ccc(NS(=O)(=O)c3ccccc3)c(=O)n1C2	13.0	?
CSc1cccc(NC(=O)NC[C@H]2C[C@@H]3CCN2C[C@@H]3CN2CCN(c3ccccc3)CC2)c1	11.6	i
SMILES	IP6K1 inhibitor	KDM5B inh
CC(C)NC(=O)N1C[C@@H]2C[C@H](C1)c1ccc(-c3cccc(C(F)(F)F)c3)c(=O)n1C2	16.2	i
O=C(c1ccncc1)N1C[C@@H]2C[C@H](C1)c1ccc(-c3cccc(C(F)(F)F)c3)c(=O)n1C2	11.1	28.2µM*
Cc1cc(C(=O)N2[C@H]3CC[C@@H]2c2cnc(-c4ccc(F)cc4)nc2C3)nn1C	30.7	i
CN(C(=O)C(c1ccccc1)c1ccccc1)[C@H](CN1CC[C@H](O)C1)c1ccccc1	-7.5	/
O=C(c1ccccc1)N1C[C@@H]2C[C@H](C1)c1c(-c3cncnc3)ccc(=O)n1C2	-5.1	?
CSCC(=O)N1C[C@@H]2C[C@H](C1)c1ccc(-c3ccccc3CN(C)C)c(=O)n1C2	9.9	31.6µM*
Cc1ccc(C(=O)N2[C@H]3CC[C@@H]2c2cnc(-c4ccc(F)cc4)nc2C3)cn1	1.3	i
Cc1nc(-c2ccc(N(C)C)cc2)cc([C@H]2CN3CC[C@H]2C[C@@H]3CNC(=O)c2ccccc2)n1	2.2	25.1µM*
COC1CC(OC2CCC3(C)C(=CCC4C3CCC3(C)C(C(C)OC5OC(COC6OC(CO)C(O)C(O)C6O)C(O)C(O)C5O)CCC43O)C2)OC(C)C1OC1OC(C)C(O)C(OC)C1O (configuration not stated)	-5.2	/
Cn1nc2n(c1=O)CCC(NC(=O)c1nn(C)c3ccccc13)CC2 (configuration not stated)	-11.9	17.8µM*
CC(=O)N1C[C@@H]2C[C@H](C1)c1ccc(NC(=O)Nc3cccc(C#N)c3)c(=O)n1C2	5.0	?
COc1cc2c(cc1OCc1ccccc1)NC(=O)C21CCN(c2ccccn2)CC1	-5.9	25.1µM*
